Screening results as filed in PubChem.
Only some compounds are listed: those with a hit (about 9.2% of all), similar ones and a draw of the others.
USP10 inh = inhibitors of human USP10 deubiquitinase. 47,000 tested, 1.1% active. purified USP10, Ub-rhodamine fluorescence, 60 min. Q14694. inhibition, % at 20 µM
UCHL1 inh = human UCHL1 deubiquitinase inhibition; purified UCHL1, Ub-rhodamine cleavage fluorescence; inhibition, % at 20 µM; 47,000 tested, 0.2% active
USP7 inh = blocks human USP7 ubiquitin-rhodamine cleavage; Q93009; inhibition, % at 20 µM; purified USP7, Ub-rhodamine cleavage fluorescence; AID 1645854; 47,000 tested, 0.3% active
Target sequence (Q93009 whole entry, looked up): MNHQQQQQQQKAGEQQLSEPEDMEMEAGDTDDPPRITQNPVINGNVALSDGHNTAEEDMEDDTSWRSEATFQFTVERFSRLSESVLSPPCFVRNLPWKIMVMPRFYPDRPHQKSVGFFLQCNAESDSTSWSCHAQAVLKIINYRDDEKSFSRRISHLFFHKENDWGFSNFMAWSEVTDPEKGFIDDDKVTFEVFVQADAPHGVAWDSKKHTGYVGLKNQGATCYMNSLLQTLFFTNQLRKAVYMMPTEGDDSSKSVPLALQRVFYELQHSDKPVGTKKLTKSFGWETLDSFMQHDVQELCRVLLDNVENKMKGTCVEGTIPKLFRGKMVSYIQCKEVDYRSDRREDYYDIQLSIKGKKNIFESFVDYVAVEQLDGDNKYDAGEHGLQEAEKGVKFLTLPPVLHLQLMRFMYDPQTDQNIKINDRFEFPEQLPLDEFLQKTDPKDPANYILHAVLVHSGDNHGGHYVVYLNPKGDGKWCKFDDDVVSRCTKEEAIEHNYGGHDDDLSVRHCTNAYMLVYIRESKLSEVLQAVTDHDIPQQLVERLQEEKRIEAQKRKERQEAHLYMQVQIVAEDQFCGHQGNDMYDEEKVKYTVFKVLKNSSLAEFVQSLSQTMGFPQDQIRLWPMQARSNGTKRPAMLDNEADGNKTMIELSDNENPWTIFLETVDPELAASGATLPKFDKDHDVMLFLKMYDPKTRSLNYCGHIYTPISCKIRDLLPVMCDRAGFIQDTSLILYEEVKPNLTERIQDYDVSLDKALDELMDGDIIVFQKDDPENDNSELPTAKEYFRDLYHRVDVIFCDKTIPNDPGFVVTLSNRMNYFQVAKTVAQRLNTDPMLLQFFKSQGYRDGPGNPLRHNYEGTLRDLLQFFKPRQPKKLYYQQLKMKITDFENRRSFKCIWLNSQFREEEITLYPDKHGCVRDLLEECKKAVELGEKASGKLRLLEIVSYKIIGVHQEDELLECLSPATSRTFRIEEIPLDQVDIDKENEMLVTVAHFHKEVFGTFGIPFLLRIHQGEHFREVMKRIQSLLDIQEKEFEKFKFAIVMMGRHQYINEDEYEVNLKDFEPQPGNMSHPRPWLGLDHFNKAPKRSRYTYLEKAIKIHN
USP17 block = human USP17-like deubiquitinase inhibition | A8MUK1 | purified USP17, Ub-rhodamine cleavage fluorescence, 3 h | inhibition, % at 50 µM | 47,000 tested, 6.5% active
OTUD3 block = inhibitors of human OTUD3 deubiquitinase; purified OTUD3, Ub-rhodamine fluorescence, 2 h; inhibition, % at 25 µM; 47,000 tested, 0.7% active; AID 1645858
USP8 inh = human USP8 deubiquitinase inhibition | P40818 | purified USP8, Ub-rhodamine cleavage fluorescence, 30 min | inhibition, % at 20 µM | 47,000 tested, 4.2% active | AID 1645853
Large screens that a line does not name were inactive. Rule as the data show it: active = inhibition above about 30%; inactive = the rest.

O=C(CSc1ncnc2c1oc1ccccc12)NC1CCCCC1	none
CC(C)(C)CC(=O)N1CCc2[nH]c3ccccc3c2C1	none
CC(C)N1CCc2c(sc(NC(=O)CSc3ccc(Cl)cc3)c2C(N)=O)C1	USP17 block 50.0
COc1ccc(Cn2nnc(C(=O)NC3CCCCC3)c2-n2cccc2)cc1	USP17 block 48.1, USP8 inh 48.7
CCn1cnc2c(-c3ccccc3)cn(CC(=O)Nc3ccc4c(c3)OCO4)c2c1=O	none
Cc1ccc(-c2nc(CN3CCCC3Cn3cncn3)cs2)o1 (configuration not stated)	none
Cc1nn(-c2ccccc2)c2[nH]c(=O)c(CNCCN3CCOCC3)cc12	none
O=S(=O)(c1ccccc1)c1nnn2c1nc(NCc1ccc(Cl)cc1)c1ccccc12	USP17 block 42.2
COc1ccc(OC)c(CN2CCC(C(=O)N3CCN(c4ccccc4)CC3)CC2)c1	none
COc1ccc(C)cc1NC(=O)C1CC(=O)Nc2nc(SCc3ccccc3)nn21 (configuration not stated)	USP10 inh 34, USP17 block 53
Fc1cccc(-c2nc(-c3ccc(-n4cccn4)nc3)no2)c1	none
O=C(Oc1ccc(-n2cnnn2)cc1)c1ccccc1Br	USP17 block 33, USP8 inh 45
Cc1ccccc1NC(=O)C(C)n1c(C)nc2onc(C)c2c1=O (configuration not stated)	none
CO/C(=C/C(=O)O)C1=C(C)SC(C)CC1=O (configuration not stated)	none
Cn1cc(S(=O)(=O)Nc2cnn(Cc3cccc(Cl)c3)c2)cn1	USP17 block 31.2, USP8 inh 77.0
COc1ccccc1CC(=O)Nc1nc2ccccc2[nH]1	USP17 block 60.1 (no result: USP7 inh)
Cc1nc2ccc(S(=O)(=O)NCC(=O)NC3CCCCC3)cc2s1	none
Cc1ccc2cc(CCNC(=O)COc3ccc(Cl)cc3)c(=O)[nH]c2c1	USP17 block 37
COc1ccc(NC(=O)CSc2ncnc3c2sc2nc(CC(C)C)c4c(c23)CC(C)(C)OC4)cc1	none
COC(=O)C(C)Sc1ncnc2c1nnn2-c1ccc(OC)cc1 (configuration not stated)	USP17 block 37
CCN1CCN(C(=O)c2n[nH]c3c2CCCCCC3)CC1	none
C=Cc1ccc(Cn2cccc(S(=O)(=O)N3CCCC3)c2=O)cc1	USP17 block 63
Cc1cc(C)nc(NC(=O)c2c(C)nc3sccn23)c1	USP17 block 31.1
Cc1ccc(NC(=O)Cn2cnc(-c3noc(-c4cccnc4)n3)c2)cc1	none
O=C1CC(c2noc(-c3ccccc3)n2)CN1c1ccccc1 (configuration not stated)	none
COc1ccccc1CC(=O)Nc1cnc(-c2ccc(F)cc2)nc1	USP8 inh 30.3
NC(=O)c1nnn(-c2ccc(NC(=O)c3ccc(F)c(F)c3)cc2)n1	USP17 block 64
Cc1ccc(CNC(=O)Cn2c(N3CCCCC3)nc(C)cc2=O)cc1	USP17 block 40.6
COc1ccc(OCc2nc(-c3ccc4c(c3)nc(C)c(=O)n4C)no2)cc1	none (no result: USP7 inh)
CCC(C(=O)OC)n1cnc2c(nnn2-c2ccccc2)c1=O (configuration not stated)	none
O=C(Cn1cnc2c(cnn2-c2ccc(Cl)cc2)c1=O)NCc1ccccc1Cl	USP17 block 55, OTUD3 block 36
Cc1nc(-c2cccc(NC(=O)C3CC(=O)N(c4ccc(C)c(C)c4)C3)c2)no1 (configuration not stated)	none
Cc1nc(-c2cccc(NC(=O)C3CC(=O)N(c4cccc(Cl)c4)C3)c2)no1 (configuration not stated)	USP8 inh 31
Cc1cc(C(=O)N2CCCn3nc(-c4ccc(F)cc4)cc3C2)nn1C	none
O=C1CC(c2ccco2)CC2=C1C(c1ccc(Cl)cc1)Nc1ccccc1N2 (configuration not stated)	none
Cc1ccc2c(c1)[nH]c1c(=O)n(Cc3cccnc3)cnc12	USP17 block 31.1
C[C@H]1[C@H](C)CCC23CC[C@]4(C)[C@@](C=CC5[C@@]6(C)CC[C@H](O)C(C)(C)[C@@H]6CC[C@]54C)(OC2=O)[C@H]13 (some centres not stated)	USP17 block 50.3, OTUD3 block 32.0
